The supplement of paper PMC12350171
Where a name gives a salt, the structure may show the parent alone.

Experiments:
Conditions in all cases: 20 µM
[1] = system: Salmonella enterica typhimurium; test: growth AUC normalised to DMSO control (fraction of control); higher = less growth inhibition, active = hit call of the paper
Summary of the method: (§1)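 For the AUC endpoint, growth curves were integrated by the trapezoidal rule up to the exponential-to-stationary transition and normalised to DMSO controls on the same plate. The curves came from OD578 readings taken hourly for 24 h, in three biological replicates. Pathogens had been passaged anaerobically twice and inoculated at an OD578 of 0.01 into pre-reduced mGAM plates carrying 20 μM compound and 1% DMSO, sealed with breathable membranes. Medium for Haemophilus parainfluenzae also contained hemin and NAD.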

Shigella flexneri = test: as above
Summary of the method: as §1

Vibrio cholerae = test: as above
Summary of the method: as §1

[2] = system: Yersinia pseudotuberculosis; test: as above
Summary of the method: as §1

P. vulgatus RND KO = test: growth AUC normalised to DMSO control (median) (fraction of control); higher = less growth inhibition, active = hit call of the paper
Summary of the method: (§2)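 Each strain went through two overnight passages under anaerobic conditions before growth in mGAM in 96-well plates, starting at OD578 0.01, with each compound from the approved-drug library at 20 μM and 1% DMSO. Inside an anaerobic incubator, OD578 was recorded every hour for 24 h. Growth curves were cut off at entry into stationary phase, and the area under the curve was calculated by the trapezoidal rule and normalised to vehicle wells on the same plate. Reported values are medians of three biological replicates.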

P. vulgatus WT = test: as above
Summary of the method: as §2

[3] = system: S. enterica typhimurium WT; test: as above
Summary of the method: as §2

[4] = system: S. enterica typhimurium tolC KO; test: as above
Summary of the method: as §2

Measured: growth AUC normalised to DMSO control
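Throughout, for growth AUC normalised to DMSO control (median): active when median AUC fell below 0.1.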

COc1cccc2c1C(=O)c1c(O)c3c(c(O)c1C2=O)C[C@@](O)(C(=O)CO)C[C@@H]3O[C@H]1C[C@H](N)[C@H](O)[C@H](C)O1 [Doxorubicin hydrochloride]
active: [1] 0.942 | [2] 0.906 | [4] 0.0132
inactive: Shigella flexneri 0.932 | Vibrio cholerae 0.998 | P. vulgatus RND KO 0.948 | P. vulgatus WT 0.966 | [3] 0.986

CNC1(C)C2CCC(C2)C1(C)C (centres undefined) [Mecamylamine hydrochloride]
inactive: [1] 1.02 | Shigella flexneri 1 | Vibrio cholerae 0.976 | [2] 1.02 | P. vulgatus RND KO 1.09 | P. vulgatus WT 1.09 | [3] 1.02 | [4] 1.02

CCc1cc(Cl)c(OC)c(C(=O)NC[C@@H]2CCCN2CC)c1O [(S,-) Eticlopride hydrochloride]
inactive: [1] 1 | Shigella flexneri 1.01 | Vibrio cholerae 0.922 | [2] 0.986 | P. vulgatus RND KO 1.06 | P. vulgatus WT 1.03 | [3] 1 | [4] 0.947

CCN1C(=O)NC(c2ccccc2)C1=O (centres undefined) [Ethotoin]
inactive: [1] 0.995 | Shigella flexneri 0.99 | Vibrio cholerae 0.996 | [2] 0.992 | P. vulgatus RND KO 1 | P. vulgatus WT 0.993 | [3] 0.987 | [4] 1

Fc1ccc([C@@H]2CCNC[C@H]2COc2ccc3c(c2)OCO3)cc1 [Paroxetine hydrochloride]
inactive: [1] 0.995 | Shigella flexneri 1 | Vibrio cholerae 0.94 | [2] 0.991 | P. vulgatus RND KO 0.997 | P. vulgatus WT 1.02 | [3] 0.998 | [4] 0.982

CCOC(=O)Nc1ccc2c(c1)N(C(=O)CCN1CCOCC1)c1ccccc1S2 [Moricizine hydrochloride]
inactive: [1] 1.01 | Shigella flexneri 0.997 | Vibrio cholerae 0.942 | [2] 1.01 | P. vulgatus RND KO 0.766 | P. vulgatus WT 0.638 | [3] 1.01 | [4] 0.957

Cc1nc2ccccn2c(=O)c1CCN1CCC(C(=O)c2ccc(F)cc2)CC1 [Pirenperone]
inactive: [1] 1.02 | Shigella flexneri 1.03 | Vibrio cholerae 1.01 | [2] 1 | P. vulgatus RND KO 1.03 | P. vulgatus WT 1.04 | [3] 1.01 | [4] 0.986

Clc1ccccc1C(c1ccccc1)(c1ccccc1)n1ccnc1 [Clotrimazole]
inactive: [1] 0.992 | Shigella flexneri 1.02 | Vibrio cholerae 0.932 | [2] 0.985 | P. vulgatus RND KO 0.952 | P. vulgatus WT 0.954 | [3] 0.995 | [4] 0.829

CCN(CCCCOC(=O)c1ccc(OC)c(OC)c1)C(C)Cc1ccc(OC)cc1 (centres undefined) [Mebeverine hydrochloride]
inactive: [1] 1.01 | Shigella flexneri 1.03 | Vibrio cholerae 1.02 | [2] 1.01 | P. vulgatus RND KO 1.01 | P. vulgatus WT 1.01 | [3] 1 | [4] 0.934

CC(C)(Oc1ccc(CCNC(=O)c2ccc(Cl)cc2)cc1)C(=O)O [Bezafibrate]
inactive: [1] 0.976 | Shigella flexneri 0.959 | Vibrio cholerae 0.988 | [2] 0.994 | P. vulgatus RND KO 0.976 | P. vulgatus WT 1 | [3] 0.998 | [4] 0.99

CC(=O)Nc1c(I)c(C(=O)N[C@H]2C(O)O[C@H](CO)[C@@H](O)[C@@H]2O)c(I)c(N(C)C(C)=O)c1I (some centres undefined) [Metrizamide]
inactive: [1] 1.01 | Shigella flexneri 0.985 | Vibrio cholerae 0.988 | [2] 1.01 | P. vulgatus RND KO 1 | P. vulgatus WT 1.01 | [3] 1.02 | [4] 1.01

Cc1c(Cl)cccc1Nc1ncccc1C(=O)O [Clonixin lysinate]
inactive: [1] 1 | Shigella flexneri 0.989 | Vibrio cholerae 0.94 | [2] 1 | P. vulgatus RND KO 0.979 | P. vulgatus WT 1 | [3] 1.02 | [4] 0.954

Clc1ccc(Nc2nnc(Cc3ccncc3)c3ccccc23)cc1 [Vatalanib]
inactive: [1] 1.01 | Shigella flexneri 1.05 | Vibrio cholerae 1.01 | [2] 1.02 | P. vulgatus RND KO 0.98 | P. vulgatus WT 0.992 | [3] 1.01 | [4] 0.966

CC[C@@H](CO)NCCN[C@@H](CC)CO [Ethambutol dihydrochloride]
inactive: [1] 0.943 | Shigella flexneri 0.976 | Vibrio cholerae 1 | [2] 1.01 | P. vulgatus RND KO 1.01 | P. vulgatus WT 0.998 | [3] 1 | [4] 0.989

C[C@]12C[C@H](O)[C@H]3[C@@H](CCC4=CC(=O)CC[C@@]43C)[C@@H]1CC[C@@H]2C(=O)CO [Corticosterone]
inactive: [1] 1 | Shigella flexneri 0.978 | Vibrio cholerae 0.984 | [2] 0.996 | P. vulgatus RND KO 1 | P. vulgatus WT 1.01 | [3] 1.02 | [4] 1

NC[C@@H]1O[C@H](O[C@H]2[C@@H](O)[C@H](O[C@@H]3[C@@H](O)[C@H](N)C[C@H](N)[C@H]3O[C@H]3O[C@H](CN)[C@@H](O)[C@H](O)[C@H]3N)O[C@@H]2CO)[C@H](N)[C@@H](O)[C@@H]1O [Neomycin sulfate]
inactive: [1] 1.01 | Shigella flexneri 1.04 | Vibrio cholerae 1.05 | [2] 1 | P. vulgatus RND KO 1.02 | P. vulgatus WT 1.01 | [3] 0.999 | [4] 1.03

c1ccc(CN(CC2=NCCN2)c2ccccc2)cc1 [Antazoline hydrochloride]
inactive: [1] 0.999 | Shigella flexneri 1.01 | Vibrio cholerae 1.01 | [2] 1 | P. vulgatus RND KO 1.03 | P. vulgatus WT 1.05 | [3] 0.996 | [4] 1

C[C@@](Cc1ccc(O)c(O)c1)(NN)C(=O)O [Carbidopa]
inactive: [1] 0.994 | Shigella flexneri 0.948 | Vibrio cholerae 0.996 | [2] 0.972 | P. vulgatus RND KO 0.99 | P. vulgatus WT 0.993 | [3] 1 | [4] 1.01

CCCCc1nc(Cl)c(CO)n1Cc1ccc(-c2ccccc2-c2nnn[nH]2)cc1 [Losartan]
inactive: [1] 1.03 | Shigella flexneri 1.03 | Vibrio cholerae 1.04 | [2] 1.02 | P. vulgatus RND KO 0.974 | P. vulgatus WT 0.977 | [3] 1 | [4] 0.995

CN1CCCN(C(c2ccccc2)c2ccc(Cl)cc2)CC1 (centres undefined) [Homochlorcyclizine dihydrochloride]
inactive: [1] 0.971 | Shigella flexneri 0.938 | Vibrio cholerae 0.861 | [2] 0.965 | P. vulgatus RND KO 0.972 | P. vulgatus WT 0.984 | [3] 1 | [4] 0.956

NS(=O)(=O)c1cc(C(=O)O)cc(N2CCCC2)c1Oc1ccccc1 [Piretanide]
inactive: [1] 1.03 | Shigella flexneri 1.07 | Vibrio cholerae 1.08 | [2] 1.01 | P. vulgatus RND KO 1.06 | P. vulgatus WT 1.07 | [3] 1 | [4] 0.997

Nc1nc(=O)n([C@@H]2CS[C@H](CO)O2)cc1F [(-) Emtricitabine]
inactive: [1] 0.995 | Shigella flexneri 0.961 | Vibrio cholerae 0.993 | [2] 0.981 | P. vulgatus RND KO 0.983 | P. vulgatus WT 0.986 | [3] 0.998 | [4] 0.993

OC(CCN1CCCC1)(c1ccccc1)C1CCCCC1 (centres undefined) [Procyclidine hydrochloride]
inactive: [1] 0.975 | Shigella flexneri 0.953 | Vibrio cholerae 0.937 | [2] 0.984 | P. vulgatus RND KO 0.96 | P. vulgatus WT 0.941 | [3] 1.01 | [4] 0.983

CN(C(=O)CN(CCO)CC(=O)N(C)C(C)(C)Cc1ccccc1)C(C)(C)Cc1ccccc1 [Oxethazaine]
inactive: [1] 0.974 | Shigella flexneri 1.01 | Vibrio cholerae 0.99 | [2] 0.995 | P. vulgatus RND KO 0.688 | P. vulgatus WT 0.646 | [3] 1.01 | [4] 0.966

CC(=O)OCC(=O)[C@@]1(O)[C@H](C)C[C@H]2[C@@H]3CCC4=CC(=O)C=C[C@]4(C)[C@@]3(F)[C@@H](O)C[C@@]21C [Dexamethasone acetate]
inactive: [1] 1 | Shigella flexneri 1 | Vibrio cholerae 1 | [2] 0.999 | P. vulgatus RND KO 0.993 | P. vulgatus WT 1.02 | [3] 1.01 | [4] 0.998

CCS(=O)(=O)CCn1c([N+](=O)[O-])cnc1C [Tinidazole]
active: P. vulgatus RND KO 0.0183 | P. vulgatus WT 0.0185
inactive: [1] 1.01 | Shigella flexneri 0.99 | Vibrio cholerae 1 | [2] 0.971 | [3] 1 | [4] 0.995

CO[C@H]1/C=C/O[C@@]2(C)Oc3c(C)c(O)c4c(O)c(c5c(nc6cc(C)ccn65)c4c3C2=O)NC(=O)/C(C)=C\C=C\[C@H](C)[C@H](O)[C@@H](C)[C@@H](O)[C@@H](C)[C@H](OC(C)=O)[C@@H]1C [Rifaximin]
active: [1] 0.477 | Shigella flexneri 0.56 | [2] 0.0303 | P. vulgatus RND KO 0.0137 | P. vulgatus WT 0.00787 | [4] 0.0409
inactive: Vibrio cholerae 1.1 | [3] 0.217

Cc1cnc(C(=O)NCCc2ccc(S(=O)(=O)NC(=O)NC3CCCCC3)cc2)cn1 [Glipizide]
inactive: [1] 1.01 | Shigella flexneri 0.984 | Vibrio cholerae 1.01 | [2] 1.01 | P. vulgatus RND KO 1.04 | P. vulgatus WT 0.998 | [3] 1.01 | [4] 0.996
